According to PubChem BioAssay (NCI):
This is part of a sample that, as a whole, favours compounds with a hit. Of some 83,000 tested, about 20% had one in any assay.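 A percent growth of 40 corresponds to 60% growth inhibition; 0 means no net growth; -100 means all cells died. Active threshold: below 10.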 A number with no mark means an inactive call. Active and inactive are the calls of the source.

Key:
Assay in all cases: NCI-60 one-dose screen, 48 h (100 = growth as untreated, 0 = no growth, -100 = all killed)
Settings in all cases: 10 µM unless noted
SN12C renal = test system: SN12C renal
UO-31 renal = test system: UO-31 renal
TK-10 renal = test system: TK-10 renal
ACHN renal = test system: ACHN renal
CAKI-1 renal = test system: CAKI-1 renal
A498 renal = test system: A498 renal
CCRF-CEM leukemia = test system: CCRF-CEM leukemia
MOLT-4 leukemia = test system: MOLT-4 leukemia
SR leukemia = test system: SR leukemia

Row | Structure (SMILES) | growth (SN12C renal) | growth (UO-31 renal) | growth (TK-10 renal) | growth (ACHN renal) | growth (CAKI-1 renal) | growth (A498 renal) | growth (CCRF-CEM leukemia) | growth (MOLT-4 leukemia) | growth (SR leukemia)
1 | CN(C)CCCNCc1ccc(-c2ccc(F)c(Cl)c2)o1 | 60.2% | 16.7% | 42.8% | 30.1% | 37.5% | 78.2% | 1.99% (active) | -4.5% (active) | -22.9% (active)
2 | O=C(NC1CCN(Cc2ccccc2)CC1)c1cc2nc(-c3ccc(Cl)s3)cc(C(F)(F)F)n2n1 | 91.3% | 96.1% | 84.9% | 96.4% | 102% | – | -21.7% (active) | -34.3% (active) | -8.99% (active)
3 | COc1ccc(Cn2c(Br)c3c(c2-c2cc(OC)c(OC)c(OC)c2)CCc2sc(NC(C)=O)nc2-3)cc1 | 71.9% | 13.9% | 70.6% | 53.7% | 44% | – | – | 45.1% | 14.3%
4 | CN1CCN(c2nc(Nc3ccc(O)cc3)nc3ccccc23)CC1 | 63.8% | 57.3% | 71.9% | 49.5% | – | 85.2% | 93.4% | 98.4% | 87%
5 | O=C(N/N=C/c1ccccc1Cl)C(=O)Nc1cccc(C(F)(F)F)c1 | 92.7% | 90.8% | 83.7% | 76% | 97.6% | 89.3% | – | 92.1% | 65.1%
6 | COc1ccc(C(O)(CCC(C)C)C(CN2CCOCC2)c2ccc(Cl)cc2)cc1 (stereo unspecified) | 70.6% | 62.8% | 86% | 57.4% | – | – | 34.2% | 34.2% | 10.7%
7 | O=C(/C=C/c1ccccn1)c1ccc(OCc2nnc(-c3ccc(Cl)cc3)o2)cc1 | 33.2% | -90.1% (active) | 16.6% | 27.3% | -25.7% (active) | 88.3% | – | 17.2% | -11.7% (active)
8 | CCCCCCCCCCOC(=O)c1ccccc1C(=O)OCCCC | – | 81.3% | 108% | 109% | – | 121% | 103% | 95.4% | 100%
9 | COc1ccc(/C=C2\SC(=Nc3ccccc3)NC2=O)cc1 | -39.9% (active) | -98.3% (active) | -92.3% (active) | -70.9% (active) | – | -92.5% (active) | -53.6% (active) | -59% (active) | -33% (active)
10 | O=NN(Cc1cccnc1)C(=O)NC1CCCCC1 | 98.9% | 90% | 114% | 96.5% | 93.9% | – | 102% | 111% | 99.7%
11 | Cc1ccc(C)c(-c2csc(Nc3ccc(C)c(C)c3)n2)c1 | 66.3% | 40.3% | 51.6% | 58.9% | 78.2% | – | 6.99% (active) | 24.9% | -6.45% (active)
12 | CCOC(=O)c1cnc2c(C)cccc2c1Nc1ccc(C(C)=O)cc1 | 29.9% | 13.3% | 10.7% | 17.7% | 12% | 46.5% | 1.73% (active) | -4.17% (active) | -28.5% (active)
13 | COc1cccc(C(=O)NC(c2ccc(C)cc2)c2cc(Cl)c3cccnc3c2O)c1 (stereo unspecified) | 12.6% | -18.9% (active) | 27% | 10.6% | -3.64% (active) | – | 8.88% (active) | 11.4% | 11.3%
14 | COc1cc(NC(=O)CCSc2nc3ccccc3c(=O)n2CCc2ccccn2)cc(OC)c1OC | 92.8% | 85% | 111% | 91% | 89% | 74.7% | – | 87.6% | –
15 | CCCCCCc1cc2cc(-c3nc4ccccc4[nH]3)c(=Nc3ccccc3C)oc2cc1O | 45.8% | 20.3% | 46.8% | 51% | – | – | 25.3% | 21% | -14.5% (active)
16 | CC(=O)n1cc(-c2c[nH]c3ccccc23)c(-c2ccc(Cl)cc2)n1 | 99.8% | 60.5% | 94.9% | 78.5% | 61.2% | 71.6% | – | 88.2% | 92.9%
17 | COCCN(C(=O)Cc1cccs1)C(C(=O)NCc1ccc(OC)cc1)c1ccc(C(C)C)cc1 (stereo unspecified) | 89.9% | 82.5% | 115% | 87.1% | 84.6% | 77.1% | – | 80.3% | 74.3%

Row | Structure (SMILES) | growth (SN12C renal) | growth (UO-31 renal) | growth (TK-10 renal) | growth (ACHN renal) | growth (CAKI-1 renal) | growth (A498 renal) | growth (CCRF-CEM leukemia) | growth (MOLT-4 leukemia) | growth (SR leukemia)
18 | CC(=O)SC1CC(=O)C=C2CCC3C4CCC(=O)OC4(C)CCC3C21C (stereo unspecified) | – | 87% | 93.8% | 106% | – | 101% | 101% | 105% | 111%
19 | COc1ccccc1C(=O)O/N=C(\N)Cc1cccc2ccccc12 | 67.3% | 70.8% | 120% | 86.5% | 77% | – | 80.1% | 79% | 82.1%
20 | CSc1nc2c(c(=O)[nH]1)N=C1c3ccccc3C(=O)C1C(c1ccccc1)N2 (stereo unspecified) | 68.7% | 70% | 67.8% | 48.7% | – | 45.3% | 29% | 20% | -35.6% (active)
21 | COc1cc(OC)cc(N2C(=O)N(Cc3ccc(C(C)(C)C)cc3)c3ccccc3S2(=O)=O)c1 | 86.1% | 54% | 97.8% | 81.2% | – | 98.6% | 84.7% | 93.3% | 41.8%
22 | COc1nc2c(c(=O)n1C)N=C1c3ccccc3C(=O)C1C(c1ccccc1)N2 (stereo unspecified) | 95.4% | 78.9% | 107% | 94% | – | 89.1% | 103% | 76.5% | –
23 | O=C(Nc1ccccc1O)c1ccc(-c2ccc(Cl)cc2Cl)o1 | 89.8% | 74% | 102% | 102% | 78.7% | 86.4% | – | 65.6% | 48.7%
24 | COc1ccc(C(=O)C2CC2c2ccc(Cl)cc2)cc1 (stereo unspecified) | 85% | 64.4% | 103% | 78.6% | 87.9% | 114% | 9.89% (active) | 41.2% | 77.8%
25 | COC(=O)[C@H]1CCCN1C(=O)[C@H]1CCCN1C(=O)[C@H](Cc1c[nH]c2ccccc12)NC(=S)Nc1cc(C(F)(F)F)cc(C(F)(F)F)c1 | 51% | 45.5% | 80.9% | 49% | 38.6% | 77% | – | 29.4% | 4.48% (active)
26 | CCOC(=O)C(CC(=O)O)=C(C(=O)OCC)C(=O)OCC | 104% | 98.8% | 120% | 105% | 99.6% | – | 110% | 95.8% | 95.8%
27 | COc1cc(C(=O)Nc2ccc(-c3nc4ccccc4[nH]3)cc2)cc(OC)c1OC | 45.4% | 49.5% | 60.1% | 61.9% | 55.9% | – | 36.5% | 41.3% | 10.1%
28 | Cn1c(C(=O)c2cccc3ccccc23)nc2ccccc21 | 11.8% | -21.3% (active) | 21.3% | 11% | -11.9% (active) | – | 8.07% (active) | 9.16% (active) | 4.54% (active)
29 | C=C(C)CCC(C)N1CCC(N2CCC(C(=O)NCCc3ccccc3)CC2)CC1 (stereo unspecified) | 57.5% | 78.2% | 114% | 72.1% | 89.1% | 72% | – | 42.9% | 4.33% (active)
30 | O=C(NC(=S)Nc1cccc(NC(=S)NC(=O)c2ccccc2)c1)c1ccccc1 | 61.9% | 84.6% | 75.8% | 60.6% | – | 104% | – | 103% | 79.8%
31 | COc1ccc(-n2c(C(O)c3ccccc3)n[nH]c2=S)cc1 (stereo unspecified) | 88.2% | 79.6% | 101% | 95.5% | – | 103% | 98.4% | 83.4% | –
32 | Cc1ccc2cc3c(N)c4c(C)ccc(C)c4nc3nc2c1 | 63.9% | 10.4% | 66.6% | 60.8% | 7.98% (active) | – | 39.6% | 44.8% | -9.96% (active)
33 | O=C(NCCCN1CCC(N2CCCCC2)CC1)C1=Cc2cc(Br)ccc2OC1 | 57.7% | 21.8% | 60% | 37.7% | 54.5% | – | 27.4% | 11.9% | 11.4%
34 | c1ccc(-c2ccc(-c3nc4ccccc4[nH]3)cc2)cc1 | 92.9% | 67.4% | 84.7% | 90.7% | 93.6% | 88.6% | – | 56.9% | 58.8%
